Experiment [1] is described as follows: A CellTox Green Cytotoxicity Assay to monitor cytotoxicity in HepG2 cells - 40 hour (AID 1224879). Also: nearly all actives have a fitted effect of over 40% in size. Also: potency is read from the fitted curve at half-maximal effect. An outline of the steps: (§1)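 Real-time cytotoxicity: fluorescence of a cell-impermeant cyanine dye binding DNA of dead HepG2 cells, measured repeatedly (0–40 h) during compound exposure at 37 C. Cells seeded 600/well with reagent, dosed after 5 h.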
Experiment [2] is described as follows: qHTS RealTime-Glo MT Cell Viability Assay in HEK293 cells - 0 hour (AID 1224880). Also: top concentration of the series differs between compounds; nearly all actives have a fitted effect of over 45% in size. An outline of the steps: (§2)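 Luminescence, which tracks viable cell number through reduction of the prosubstrate to a NanoLuc substrate, was read over continuous 37 C culture. Cells (600/well) were premixed with reagent and rested 5 h before 23 nL of compound in DMSO was pinned.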
On the technique in general: qHTS replaces the single test concentration by a dilution series.

Experiment [3] is described as follows: A CellTox Green Cytotoxicity Assay to monitor cytotoxicity in HEK293 cells - 32 hour (AID 1224881). Also: nearly all actives have a fitted effect of over 40% in size. The procedure, abridged:
(§3)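 Fluorescence from a DNA-binding dye excluded by viable cells was measured repeatedly in the same HEK293 wells (600 cells/well) during continuous compound exposure at 37 C. Each assay gives one read point: 0, 8, 16, 24, 32 or 40 h.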

The nature of experiment [4]: A CellTox Green Cytotoxicity Assay to monitor cytotoxicity in HepG2 cells - 0 hour (AID 1224882). Also: nearly all actives have a fitted effect of over 35% in size. An outline of the steps:
as §1

Experiment [5] is described as follows: A CellTox Green Cytotoxicity Assay to monitor cytotoxicity in HepG2 cells - 32 hour (AID 1224883). Also: nearly all actives have a fitted effect of over 50% in size. Also: potency is read from the fitted curve at half-maximal effect. The procedure, abridged: as §1
Experiment [6] in a line: A CellTox Green Cytotoxicity Assay to monitor cytotoxicity in HEK293 cells - 8 hour (AID 1224884). Also: nearly all actives have a fitted effect of over 35% in size. The procedure, abridged: as §3
Experiment [7] is described as follows: qHTS RealTime-Glo MT Cell Viability Assay in HepG2 cells - 16 hour (AID 1224885). Also: nearly all actives have a fitted effect of over 50% in size. The procedure, abridged:
(§4)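 HepG2 suspension premixed with RealTime-Glo reagents is plated at 600 cells per well and left 5 h at 37 C/5% CO2. Compounds in DMSO then go in, and bioluminescence reflecting viable cell number is recorded over 40 h.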

A short description of experiment [8]: qHTS RealTime-Glo MT Cell Viability Assay in HEK293 cells - 24 hour (AID 1224886). Also: top concentration of the series differs between compounds; nearly all actives have a fitted effect of over 50% in size. An outline of the steps: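 Reads taken at 0, 8, 16, 24, 32 and 40 h from the same wells. HEK293 cells (600/well) carried RealTime-Glo reagents from seeding, with compound added after a 5 h settle at 37 C.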
Experiment [9] is described as follows: qHTS RealTime-Glo MT Cell Viability Assay in HEK293 cells - 8 hour (AID 1224887). Also: top concentration of the series differs between compounds; nearly all actives have a fitted effect of over 50% in size. An outline of the steps:
as §2

The nature of experiment [10]: A CellTox Green Cytotoxicity Assay to monitor cytotoxicity in HEK293 cells - 16 hour (AID 1224888). Also: nearly all actives have a fitted effect of over 35% in size. The procedure, abridged:
as §3

A short description of experiment [11]: qHTS RealTime-Glo MT Cell Viability Assay in HepG2 cells - 0 hour (AID 1224889). Also: nearly all actives have a fitted effect of over 50% in size. The procedure, abridged:
as §4

Experiment [12] in a line: A CellTox Green Cytotoxicity Assay to monitor cytotoxicity in HepG2 cells - 8 hour (AID 1224890). Also: nearly all actives have a fitted effect of over 45% in size. The procedure, abridged: as §1
Experiment [13] is described as follows: qHTS assay to identify small molecule antagonists of the estrogen receptor alpha (ER-alpha) signaling pathway using the BG1 cell line in the presence of 0.1 nM 17-beta-estradiol - cell viability counter screen (AID 1259241). Also: nearly all actives have a fitted effect of over 40% in size. The procedure, abridged:
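Following 5 days in phenol red-free medium with charcoal-stripped serum, VM7Luc4E2 cells received test compounds alongside 0.1 nM 17beta-estradiol (final) at 37C for 22 hr. Live cells were then quantified via protease-substrate fluorescence.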

A short description of experiment [14]: qHTS assay to identify small molecule antagonists of the androgen receptor (AR) signaling pathway using the MDA cell line in the presence of 0.5 nM R1881 - cell viability counter screen (AID 1259242). Also: nearly all actives have a fitted effect of over 45% in size. An outline of the steps:
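Live-cell protease activity was measured by CellTiter-Fluor fluorescence after 30 min. Before that, MDA-kb2 MMTV-luciferase cells had 16 hr at 37C without CO2, exposed to test compounds and 0.5 nM R1881 final.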

Experiment [15] in a line: qHTS assay to identify small molecule HDAC inhibitors (AID 1259364). Also: top concentration of the series differs between compounds; nearly all actives have a fitted effect of over 45% in size. The procedure, abridged: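 Luminescence read after 30 min room-temperature HDAC-Glo incubation measures cellular class I/II HDAC activity. Compounds were applied for 2 hr at 37 C to HCT-116 wild-type cells seeded the day before.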
Experiment [16] can be described thus: qHTS assay to identify small molecule HDAC inhibitors - cell viability counter screen (AID 1259365). The procedure, abridged:
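HCT-116 wild-type, overnight attachment; 2hr drug exposure, 37C; CellTiter-Glo luminescent ATP readout after 30min RT.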

In experiment [17] the target is Estrogen receptor (Homo sapiens) (UniProt P03372). The experiment is described as follows: qHTS assay to identify small molecule antagonists of the estrogen receptor alpha (ER-alpha) signaling pathway using the BG1 cell line in the presence of 0.1 nM 17-beta-estradiol (AID 1259244). Also: nearly all actives have a fitted effect of over 50% in size. The procedure, abridged: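 Luciferase luminescence (ONE-Glo, 30 min at room temperature) was read after 22 hr at 37C exposure to compounds plus 17beta-estradiol at 0.1 nM final. Cells were VM7Luc4E2 with endogenous ER-alpha and an ERE-driven luciferase, pre-cultured 5 days in hormone-depleted medium.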

A short description of experiment [18]: qHTS assay to identify small molecule phospholipidosis (PLD) inducers (AID 1259344; active = well fitted curve in the direction sought with a large enough effect; an effect the other way counts as inactive or inconclusive). An outline of the steps:
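Image-based: LipidTOX Red pit count/intensity per well and per cell; HepG2, 24 h compound at 37 C, PFA fixation, Hoechst counterstain.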

Experiment [19] deals with Androgen receptor (Homo sapiens) (UniProt P10275). In words: qHTS assay to identify small molecule antagonists of the androgen receptor (AR) signaling pathway using the MDA cell line in the presence of 0.5 nM R1881 (AID 1259243). Also: nearly all actives have a fitted effect of over 50% in size. The procedure, abridged: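 Luminescent reporter readout (ONE-Glo, 30 min, room temperature) after 16 hr co-treatment of MDA-kb2 cells with test compounds and 0.5 nM R1881 final, at 37C without CO2. The MMTV-driven luciferase responds to both AR and GR.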

Twelve compounds from PubChem BioAssay (Tox21) can be followed below.

Molecules are shown by their SMILES. Values without a mark were called inactive. Records with an inconclusive call do not appear. Activity calls are given as the source filed them. Unless noted, calls follow the shape of the dose curve; as a rule, active = well fitted curve in the direction sought with a large enough effect in the repeat runs; inconclusive = weak or mixed curves; inactive = no such curve, though single readings can be large; an effect the other way counts as inactive or inconclusive.

Chain of Estrogen receptor (Homo sapiens) (P03372 whole entry, looked up): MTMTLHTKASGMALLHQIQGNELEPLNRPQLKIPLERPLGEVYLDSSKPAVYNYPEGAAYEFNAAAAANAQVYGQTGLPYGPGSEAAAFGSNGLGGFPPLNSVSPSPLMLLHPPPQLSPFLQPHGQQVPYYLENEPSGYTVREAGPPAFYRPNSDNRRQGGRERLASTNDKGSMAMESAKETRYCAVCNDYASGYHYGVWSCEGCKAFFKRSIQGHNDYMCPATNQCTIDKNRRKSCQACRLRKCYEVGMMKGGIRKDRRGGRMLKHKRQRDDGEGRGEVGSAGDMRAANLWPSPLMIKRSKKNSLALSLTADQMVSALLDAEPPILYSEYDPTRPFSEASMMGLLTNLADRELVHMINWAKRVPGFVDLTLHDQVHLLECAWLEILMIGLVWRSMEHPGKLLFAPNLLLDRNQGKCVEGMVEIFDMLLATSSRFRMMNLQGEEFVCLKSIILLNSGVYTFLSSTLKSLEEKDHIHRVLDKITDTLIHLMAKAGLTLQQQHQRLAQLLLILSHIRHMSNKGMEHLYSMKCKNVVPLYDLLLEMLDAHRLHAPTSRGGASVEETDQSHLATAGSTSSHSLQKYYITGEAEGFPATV
Chain of Androgen receptor (Homo sapiens) (P10275 whole entry, looked up): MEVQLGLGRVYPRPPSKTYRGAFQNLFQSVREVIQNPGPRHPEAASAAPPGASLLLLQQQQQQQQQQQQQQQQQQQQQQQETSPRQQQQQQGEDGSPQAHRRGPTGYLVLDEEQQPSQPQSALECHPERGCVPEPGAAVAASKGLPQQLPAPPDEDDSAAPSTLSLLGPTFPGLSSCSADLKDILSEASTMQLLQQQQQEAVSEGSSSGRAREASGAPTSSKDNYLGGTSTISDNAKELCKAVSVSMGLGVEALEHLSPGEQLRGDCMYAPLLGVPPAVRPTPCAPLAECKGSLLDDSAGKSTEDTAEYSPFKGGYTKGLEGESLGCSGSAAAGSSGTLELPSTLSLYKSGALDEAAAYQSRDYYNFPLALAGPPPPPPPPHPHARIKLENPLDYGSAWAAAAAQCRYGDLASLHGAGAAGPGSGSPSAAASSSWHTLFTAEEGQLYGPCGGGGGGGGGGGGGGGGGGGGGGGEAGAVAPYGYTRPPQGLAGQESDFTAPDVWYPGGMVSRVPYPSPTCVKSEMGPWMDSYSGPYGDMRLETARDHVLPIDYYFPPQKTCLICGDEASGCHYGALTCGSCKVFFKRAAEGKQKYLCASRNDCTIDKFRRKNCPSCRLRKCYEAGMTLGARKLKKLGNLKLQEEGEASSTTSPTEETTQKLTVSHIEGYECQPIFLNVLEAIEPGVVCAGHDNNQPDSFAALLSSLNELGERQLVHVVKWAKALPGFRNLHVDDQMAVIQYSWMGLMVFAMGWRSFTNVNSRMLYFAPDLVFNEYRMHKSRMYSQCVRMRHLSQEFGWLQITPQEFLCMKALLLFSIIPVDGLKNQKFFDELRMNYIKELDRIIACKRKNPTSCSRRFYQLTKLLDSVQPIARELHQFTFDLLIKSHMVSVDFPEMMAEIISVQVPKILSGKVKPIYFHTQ

Consider `CC(C)c1cc(C(C)C)cc(C(C)C)c1`, for which the Potency result in experiment [1], in [2], in [3], in experiment [4], in experiment [5] and in experiment [6] was “inactive” each time. Also, the Potency entry in experiment [10], in [11], in experiment [12] and in [15] was “inactive” throughout. Besides, the compound was called inactive in experiment [7], in [8], in [9], in [13], in experiment [14] and in [16].

Regarding `CC(CC(=O)Cl)CC(C)(C)C` (stereo not given), the Potency result in experiment [1], in experiment [2], in experiment [3], in experiment [4], in experiment [5] and in experiment [10] was “inactive” in each case. Besides, the Potency result in [11], in [12] and in [15] was “inactive” throughout. The compound was called inactive in experiment [7], in [8], in [9], in [13], in experiment [14] and in experiment [17]. In addition, the outcome in experiment [16] was inactive.

In the case of `CC(C)(C)c1ccc(N)cc1`, the Potency in [1] and in experiment [5] was 61.7 µM (active) in each case. The Potency result in experiment [2], in [3], in experiment [4], in experiment [6], in experiment [10] and in experiment [11] was “inactive” each time. Further, the Potency entry in experiment [12] and in [15] was “inactive” in each case. The result in [7], in experiment [8], in experiment [9], in experiment [13], in experiment [14] and in [16] was inactive.

Take `O=c1[nH]c(=O)c2cn[nH]c2[nH]1`: the Potency entry in experiment [1], in experiment [2], in experiment [3], in [4], in experiment [5] and in [6] was “inactive” throughout. The Potency entry in experiment [10], in experiment [11], in experiment [12] and in experiment [15] was “inactive” each time. Besides, the outcome in experiment [7], in experiment [8], in experiment [9], in experiment [13], in experiment [14] and in [16] was inactive.

Regarding `CN1CCN(C(=O)C2CCCCC2)CC1`, the Potency entry in experiment [1], in experiment [2], in experiment [3], in experiment [4], in [5] and in experiment [6] was “inactive” throughout. In addition, the Potency entry in [10], in experiment [11], in experiment [12], in experiment [18] and in experiment [15] was “inactive” each time. The result in [7], in [8], in experiment [9], in [13], in [14] and in [16] was inactive.

For `N#CC1(N)CCCCC1`, the Potency entry in [1], in experiment [2], in [3], in [4], in [5] and in experiment [10] was “inactive” throughout. The Potency result in experiment [11], in [12] and in [15] was “inactive” in each case. Further, the call in [7], in experiment [8], in [9], in [13], in [14] and in experiment [17] was inactive. Besides, the compound was called inactive in experiment [16].

In the case of `Nc1ccc(C(=O)NCC(=O)O)cc1`, the Potency entry in experiment [1], in experiment [2], in experiment [3], in [4], in experiment [5] and in [6] was “inactive” each time. Moreover, the Potency result in experiment [10], in [11], in experiment [12], in experiment [18] and in experiment [15] was “inactive” throughout. Further, the compound was called inactive in [7], in [8], in [9], in experiment [13] and in experiment [16].

Consider `CN1C(CCl)Nc2cc(Cl)c(S(N)(=O)=O)cc2S1(=O)=O` (stereo not given), for which the Potency result in [1], in experiment [2], in [3], in [4], in [5] and in experiment [6] was “inactive” throughout. Further, the Potency entry in experiment [10], in [11], in experiment [12], in [18] and in experiment [15] was “inactive” in each case. In addition, the result in experiment [7], in experiment [8], in experiment [9], in [13], in experiment [17] and in experiment [16] was inactive.

Regarding `CCCC(=O)C(CC)Sc1ccoc1C` (stereo not given), the Potency result in experiment [2], in experiment [4], in experiment [6], in experiment [10], in experiment [12] and in experiment [19] was “inactive” in each case. In experiment [15], the Potency entry is “inactive”. The compound was classed as inactive in experiment [8], in experiment [9], in experiment [13], in experiment [14], in experiment [17] and in experiment [16].

`C[C@@H]1CCC[C@H](C)N1CCCC(O)(c1ccccc1)c1ccccn1` (stereo not given in full): the Potency result in experiment [1], in experiment [2], in [3], in [4], in [5] and in [6] was “inactive” each time. Also, the Potency entry in experiment [10], in experiment [11], in [12], in experiment [19] and in experiment [15] was “inactive” each time. Moreover, the result in experiment [7], in experiment [9], in experiment [13], in [17] and in [16] was inactive.

As to `C=CCN(CC=C)CC=C`, the Potency entry in experiment [1], in experiment [2], in experiment [3], in experiment [4], in experiment [5] and in experiment [6] was “inactive” throughout. Besides, the Potency entry in experiment [10], in [11], in experiment [12] and in [15] was “inactive” in each case. The result in experiment [7], in experiment [8], in experiment [9], in experiment [13] and in experiment [16] was inactive.

For `Nc1nc(Cl)cc(Cl)n1`, the Potency entry in experiment [1], in experiment [2], in experiment [3], in experiment [4], in experiment [5] and in experiment [6] was “inactive” throughout. The Potency result in experiment [10], in experiment [11], in [12] and in experiment [15] was “inactive” in each case. Besides, the outcome in experiment [7], in [8], in experiment [9], in experiment [13], in experiment [17] and in experiment [16] was inactive.
